S1P2 blocker: antagonists of human S1P2 receptor | O95136 | cell-based S1P2 antagonist assay, inhibition at 5 uM | inhibition, % at 5 µM | hit rate 0.21% among 97,000 | AID 736; in the data active = inhibition above about 45%;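 note: CRE beta-lactamase reporter cells expressing human S1P2 stimulated with S1P; 0% = agonist at EC80 alone and 100% = agonist plus reference antagonist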
GALR2 blocker: antagonists of human galanin receptor 2 (GALR2); GALR2-expressing cells, antagonist mode; hit rate 0.39% among 140,000; O43603; inhibition, % at 4 µM;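 note: cells stimulated with galanin 1-16 at roughly its EC80; 0% = agonist challenge control and 100% = basal control without agonist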
Target sequence (O43603 whole entry, looked up): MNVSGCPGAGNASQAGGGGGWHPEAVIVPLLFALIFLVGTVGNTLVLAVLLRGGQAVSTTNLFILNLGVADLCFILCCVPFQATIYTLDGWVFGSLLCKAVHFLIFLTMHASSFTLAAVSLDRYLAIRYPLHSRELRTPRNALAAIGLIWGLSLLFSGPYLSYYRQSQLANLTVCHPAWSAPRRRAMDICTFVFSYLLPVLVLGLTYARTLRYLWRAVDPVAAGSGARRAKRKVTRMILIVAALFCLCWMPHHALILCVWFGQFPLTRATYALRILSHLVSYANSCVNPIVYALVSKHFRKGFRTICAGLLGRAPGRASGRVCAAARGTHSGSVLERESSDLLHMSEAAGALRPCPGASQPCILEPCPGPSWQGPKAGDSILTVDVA
S1P2 agonist: activates the human S1P2 receptor | AID 729 | O95136 | S1P2-expressing cell line, agonist reporter read-out | hit rate 0.46% among 97,000 | activation, % at 4.5 µM; in the data active = activation above about 16%;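 note: 0% = vehicle low control and 100% = maximal reference agonist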
GALR2 ag: activates the human galanin receptor 2; O43603; GALR2-expressing cells, agonist activation read-out; activation, % (concentration not given with the values); hit rate 0.48% among 140,000; AID 803; in the data active = activation above about 5%, passing the limit was not always enough;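 note: 0% = vehicle buffer wells and 100% = reference agonist at full effect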
Phagocyt inh: inhibitors of macrophage phagocytosis | J774A.1 macrophage IgG-bead phagocytosis, imaging | inhibition, % at 5 µM | hit rate 0.07% among 110,000;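 active = inhibition above the mean of the plate negative controls plus 5 SD, cut at about 13% in these data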;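 note: phagocytic index as fraction of beads internalized from green versus red external bead signal; plate controls were DMSO negative control for no effect and cytochalasin-D positive control for full effect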
GALR2 ag confirm: GALR2 (human) agonism confirmed; shares compounds with GALR2 ag; GALR2-expressing cells, agonist activation; activation, % at 5.6 µM; hit rate 10% among 460; AID 864; in the data active = activation above about 8.4%;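 note: 0% = buffer-only vehicle wells and 100% = full reference agonist response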
BLA act counter: beta-lactamase activation, GALR2 counterscreen | hit rate 10% among 460 | CHO NFAT-bla reporter, beta-lactamase FRET activation | shares compounds with GALR2 ag | activation, % at 5.6 µM;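 active = activation above the screen-wide mean activation plus 3 SD, cut at about 8% in these data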;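 note: 0% = DMSO with PBS wells and 100% = thapsigargin positive control wells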
GALR2 ant conf: confirmation of human galanin receptor 2 (GALR2) antagonists; shares compounds with GALR2 blocker; GALR2-expressing cells, antagonist mode, inhibition; hit rate 60% among 480; inhibition, % at 4 µM; AID 866;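 note: cells stimulated with galanin at about its EC80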
BLA inhib ctr: beta-lactamase inhibition, GALR2 counterscreen; shares compounds with GALR2 blocker; CHO NFAT-BLA reporter, beta-lactamase FRET, thapsigargin-stimulated; AID 867; hit rate 36% among 480; inhibition, % at 4.2 µM;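 active = inhibition above the mean inhibition across tested compounds plus 3 SD, cut at about 27% in these data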;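 note: 0% = 500 nM thapsigargin stimulated wells and 100% = unstimulated BSA only wells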
* = called active by the depositor; nt = no result given; ! = not confirmed by another sample. Compounds with a hit are over-represented: about 1.3% of the library has one in this group of screens. Cut-off read from the data, not from the text of the source, unless noted: active = inhibition above about 27%; inactive = the rest.

SMILES	S1P2 blocker	GALR2 blocker	S1P2 agonist	GALR2 ag	Phagocyt inh	others
CCCCCc1nc2c(c(=O)c3ccccc3n2C)c(=O)n1C1CCCCCC1	nt	-1.6	nt	7.3*	-7.8
COc1cc2c3cc1Oc1cc(ccc1O)C[C@@H]1c4c(cc(OC)c(O)c4Oc4ccc(cc4)C[C@H]3N(C)CC2)CCN1C	nt	-1.4	nt	9.6*	nt	GALR2 ag confirm=12.2*;BLA act counter=1.1
C=CCNC(=O)c1c(N)n(Cc2ccco2)c2nc3ccccc3nc12	-14.6	-19.4	17.8*	6.4*	-0.5
CC(NC1CCCCC1)C(O)C12CC3CC(CC(C3)C1)C2 (centres undefined)	-10.7	5.6	-3.9	19.4*	1.2	GALR2 ag confirm=-0.2;BLA act counter=-1.5
O=C1CCCN1c1ccc(S(=O)(=O)O)cc1 (tested in a mixture with another compound)	nt	0.2	nt	-0.4	-9.6
Nc1c(C(=O)NCCc2ccccc2)c2nc3ccccc3nc2n1CCN1CCOCC1	-27.9	-12.5	31.3*	25.3*	-0.2
O=C(N/N=C1/CN2CCC1CC2)c1cc2ccccc2cc1O	-3.3	10.3	-3.1	-2.3	nt
COc1ccc(C[C@@H]2c3cc(O)c(OC)cc3CCN2C)cc1O	nt	1.8	nt	-1.1	nt
COCCNP(=O)(c1ccccc1)c1nc2ccccc2s1 (centres undefined)	22.9	-7.4	0.7	11.7*	-0.3	GALR2 ag confirm=-0.8;BLA act counter=-0.3
CN1C2CCC1/C(=C/c1ccccn1)C(=O)/C2=C\c1ccccn1	nt	101.9*	nt	-2.9	11.4	GALR2 ant conf=102.4*;BLA inhib ctr=104.5*
CCCCCc1nc2ccccc2c(=O)n1-c1ccccc1[N+](=O)[O-]	nt	-15.4	nt	-0.9	nt
O=c1cc(C(F)(F)F)c2cc3c4c(c2o1)CCCN4CCC3	36.5	36.1*	-3.9	8.8	1.5	GALR2 ag confirm=1.8;BLA act counter=-1.4;GALR2 ant conf=32.1*;BLA inhib ctr=43.7*
CN[C@H]1C[C@H]2O[C@@](C)([C@H]1OC)n1c3ccccc3c3c4c(c5c6ccccc6n2c5c31)C(=O)NC4	nt	104.1*	nt	-3.7	nt	GALR2 ant conf=104.9*;BLA inhib ctr=108.5*
CCC(C)NC(=O)c1c(N)n(Cc2ccc3c(c2)OCO3)c2nc3ccccc3nc12 (centres undefined)	-169.3	-11.6	140.0*	84.3*	1.0
COC(=O)C[C@]1(C(=O)OC)CN(C#N)N(c2ccc(Cl)cc2)C12c1ccccc1-c1ccccc12	35.5	40.2*	-7.1	-3.2	nt	GALR2 ant conf=43.7*;BLA inhib ctr=31.8*
Clc1cccc(C2NCCc3[nH]cnc32)c1 (centres undefined)	12.6	2.5	-4.1	-1.6	nt
CCCCn1c(N)c(C(=O)NCCN2CCOCC2)c2nc3ccccc3nc21	-17.4	-4.2	2.2	3.4	0.4
O=Cc1c(C(=O)O)n(Cc2ccc(Cl)cc2)c2ccccc12	nt	8.6	nt	-1.2	-4.5
CCC(C)N1Cc2ccccc2C1=N (centres undefined)	18.5	2.7	-4.7	-2.0	-2.1
Cc1c2ccncc2c(C)c2c1[nH]c1ccccc12	nt	0.9	nt	11.9*	nt	GALR2 ag confirm=12.6*;BLA act counter=3.5
CC1CCN(C(=O)c2ccc(N3CC4CC(C3)c3cccc(=O)n3C4)c([N+](=O)[O-])c2)CC1 (centres undefined)	nt	4.7	nt	-0.3	-6.9
Cc1nc2ccc(Cl)cc2c(-c2ccccc2)c1C(=O)O	nt	-3.3	nt	-1.5	-5.8
Cc1cccc(N2CCc3c2nc2ccccc2c3N)c1	24.3	30.8*!	-7.5	-2.9	-0.4	GALR2 ant conf=35.5*;BLA inhib ctr=10.6
CCOC(=O)c1sc(/N=C/c2c(O)n(-c3cccc(C)c3)c(=O)[nH]c2=O)c(C#N)c1C	nt	2.0	nt	-1.0	-7.1
CC(C)CCNC(=O)c1c(N)n(CC2CCCO2)c2nc3ccccc3nc12 (centres undefined)	-61.7	-11.0	40.0*	31.6*	0.3
SMILES	S1P2 blocker	GALR2 blocker	S1P2 agonist	GALR2 ag	Phagocyt inh	others
CCC(C)NC(=O)c1c(N)n(CCCOC)c2nc3ccccc3nc12 (centres undefined)	-69.0	-9.5	24.7*	15.8*	-0.6
COc1ccc(CCNC(=O)c2c(N)n(CCN3CCOCC3)c3nc4ccccc4nc23)cc1	-23.6	-6.0	26.9*	7.2	-0.3
CCC(C)NC(=O)c1c(N)n(CC2CCCO2)c2nc3ccccc3nc12 (centres undefined)	nt	3.9	nt	3.3	-0.5
C=CCN1C(=O)NC(=O)/C(=C/c2cccn2C)C1=O	-0.5	10.2	-3.2	-0.7	nt
CCOP(=O)(OCC)C(NC(=O)CN1C(=O)c2ccccc2S1(=O)=O)C(Cl)(Cl)Cl (centres undefined)	nt	-0.5	nt	-1.6	-4.7
CC(=NCCC(c1ccccc1)c1ccccc1)c1c(O)n(C)c(=O)n(C)c1=O	nt	-1.3	nt	-1.1	-8.1
COc1ccc(-n2c(O)c(C=Nc3c(C)n(C)n(-c4ccccc4)c3=O)c(=O)[nH]c2=O)cc1	5.3	0.9	-8.3	-0.9	0.3
C=CCn1c(O)c(C(CC)=NCCc2ccccc2)c(=O)[nH]c1=O	-6.4	-13.2	-2.6	11.8*	-0.2	GALR2 ag confirm=0.4;BLA act counter=1.0
COc1cc2c(cc1OC)-c1c(OC)c(OC)cc3c1[C@H](C2)[N+](C)(C)CC3	nt	3.8	nt	-1.8	nt
Cn1cccc1/C=C1/C(=O)NC(=O)N(Cc2ccccc2)C1=O	nt	28.6*	nt	-0.3	11.1	GALR2 ant conf=36.1*;BLA inhib ctr=65.5*
O=c1[nH]c(=O)n(-c2cccc3ccccc23)c(O)c1/C=N/N1CCCCC1c1cccnc1 (centres undefined)	nt	15.9	nt	-1.0	-2.7

Screening data (PubChem)
